# Data as given in the supplement of paper PMC8728848.
# The entries come from a sample that favours the strongest signals as a whole.
# B1: RobpsCRA (Robinia pseudoacacia) (protein)
# chain: IKGGYWYSGSGLAVSDINPSHFTHLFCAFADLDPNTNKLTISSSNAAAFSTFTQTVRAKNPSVKTLLSIGGGGGRALAAVFANMASQASRRKSFIDSSIQLARRNNFHGLDLDWEYPSSDIDKTNFASLIREWRAAVATESSTSGTPALLLSAAVGGSDQITPLKYYPGEAIANNLDWVNVMTYDLYTSDSYPTLTQPPAPLFYPRGIFSADEGITKWIQSGVPESKLALGLPFYGFKWRLSDPNNHGLFAPATQGLGAVKYKDIVNTGGQVEFDSTYVTNYCFKGTDWYGYDDTQSISAKVAYAKQRGLFGYFAWHIEQDSNWALS
# Experiments:
# Test in all cases: glycan array binding signal (z-score within array); higher = stronger binding
# Settings in all cases: glycan notation: IUPAC condensed, linker removed
# [1] = biological target: Fuc(a1-2)Gal(b1-3)GlcNAc(b1-3)GalNAc
# In short: (§1)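 Negative Z-scores can be read as non-binding. The Z-score is calculated within each array and then averaged across arrays of one protein sequence at different concentrations or buffers and across linkers. Arrays, 3228 in all, were curated from the Consortium for Functional Glycomics database and kept only where the protein sequence was available.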
# [2] = biological target: Fuc(a1-2)Gal(b1-4)Glc
# In short: as §1
# [3] = biological target: Fuc(a1-2)Gal(b1-4)GlcNAc(b1-2)Man(a1-3)[Fuc(a1-2)Gal(b1-4)GlcNAc(b1-2)Man(a1-6)]Man(b1-4)GlcNAc(b1-4)GlcNAc
# In short: as §1
# [4] = biological target: Fuc(a1-2)[Gal(a1-3)]Gal(b1-3)GalNAc
# In short: as §1
# [5] = biological target: Fuc(a1-2)[Gal(a1-3)]Gal(b1-3)GlcNAc(b1-2)Man(a1-3)[Fuc(a1-2)[Gal(a1-3)]Gal(b1-3)GlcNAc(b1-2)Man(a1-6)]Man(b1-4)GlcNAc(b1-4)GlcNAc
# In short: as §1
# [6] = biological target: Fuc(a1-2)[GalNAc(a1-3)]Gal(b1-3)GlcNAc(b1-2)Man(a1-3)[Fuc(a1-2)[GalNAc(a1-3)]Gal(b1-3)GlcNAc(b1-2)Man(a1-6)]Man(b1-4)GlcNAc(b1-4)[Fuc(a1-6)]GlcNAc
# In short: as §1
# [7] = biological target: Fuc(a1-2)[GalNAc(a1-3)]Gal(b1-3)GlcNAc(b1-6)GalNAc
# In short: as §1
# [8] = biological target: Fuc(a1-2)[GalNAc(a1-3)]Gal(b1-4)GlcNAc(b1-6)GalNAc
# In short: as §1
# [9] = biological target: Fuc(a1-2)[GalNAc(a1-3)]Gal(b1-4)[Fuc(a1-3)]GlcNAc
# In short: as §1
# [10] = biological target: Fuc(a1-2)[GalNAc(a1-3)]Gal(b1-4)[Fuc(a1-3)]GlcNAc(b1-3)GalNAc
# In short: as §1
# [11] = biological target: Fuc(a1-3)[Gal(b1-4)]GlcNAc(b1-3)GalNAc
# In short: as §1
# [12] = biological target: Fuc(a1-3)[Gal3S(b1-4)]Glc
# In short: as §1
# [13] = biological target: Fuc(a1-3)[Gal3S(b1-4)]GlcNAc6S
# In short: as §1
# [14] = biological target: Fuc(a1-4)GlcNAc
# In short: as §1
# [15] = biological target: Gal(a1-3)Gal(b1-3)GlcNAc(b1-6)GalNAc
# In short: as §1
# [16] = biological target: Gal(a1-3)[Gal(a1-4)]Gal(b1-4)GlcNAc
# In short: as §1
# [17] = biological target: Gal(a1-4)Gal(b1-4)GlcNAc(b1-2)Man(a1-3)[Gal(a1-4)Gal(b1-4)GlcNAc(b1-2)Man(a1-6)]Man(b1-4)GlcNAc(b1-4)GlcNAc
# In short: as §1
# [18] = biological target: Gal(b1-2)Gal
# In short: as §1
# [19] = biological target: Gal(b1-3)GalNAc(b1-3)Gal(a1-4)Gal(b1-4)Glc
# In short: as §1
# [20] = biological target: Gal(b1-3)GlcNAc(b1-2)[Gal(b1-3)GlcNAc(b1-6)]Man(a1-6)[Gal(b1-3)GlcNAc(b1-2)Man(a1-3)]Man(b1-4)GlcNAc(b1-4)GlcNAc
# In short: as §1
# [21] = biological target: Gal(b1-3)GlcNAc(b1-3)Gal(b1-4)GlcNAc(b1-3)Gal(b1-4)GlcNAc(b1-2)[Gal(b1-3)GlcNAc(b1-3)Gal(b1-4)GlcNAc(b1-3)Gal(b1-4)GlcNAc(b1-6)]Man(a1-6)[Gal(b1-3)GlcNAc(b1-3)Gal(b1-4)GlcNAc(b1-3)Gal(b1-4)GlcNAc(b1-2)Man(a1-3)]Man(b1-4)GlcNAc(b1-4)[Fuc(a1-6)]GlcNAc
# In short: as §1
# [22] = biological target: Gal(b1-3)GlcNAc(b1-6)GalNAc
# In short: as §1
# [23] = biological target: Gal(b1-4)GlcNAc(b1-2)Man(a1-3)[Gal(b1-4)GlcNAc(b1-2)Man(a1-6)]Man(b1-4)GlcNAc(b1-4)GlcNAc
# In short: as §1
# [24] = biological target: Gal(b1-4)GlcNAc(b1-2)Man(a1-6)[Man(a1-3)]Man(b1-4)GlcNAc(b1-4)GlcNAc
# In short: as §1
# [25] = biological target: Gal(b1-4)GlcNAc(b1-2)[Gal(b1-4)GlcNAc(b1-6)]Man(a1-6)[Gal(b1-4)GlcNAc(b1-2)Man(a1-3)]Man(b1-4)GlcNAc(b1-4)[Fuc(a1-6)]GlcNAc
# In short: as §1
# [26] = biological target: Gal(b1-4)GlcNAc(b1-3)Gal(b1-4)GlcNAc(b1-2)Man(a1-3)[Gal(b1-4)GlcNAc(b1-3)Gal(b1-4)GlcNAc(b1-2)Man(a1-6)]Man(b1-4)GlcNAc(b1-4)GlcNAc
# In short: as §1
# [27] = biological target: Gal(b1-4)GlcNAc(b1-3)Gal(b1-4)GlcNAc(b1-3)Gal(b1-4)GlcNAc(b1-3)Gal(b1-4)GlcNAc(b1-3)Gal(b1-4)GlcNAc(b1-3)Gal(b1-4)GlcNAc(b1-2)Man(a1-3)[Gal(b1-4)GlcNAc(b1-3)Gal(b1-4)GlcNAc(b1-3)Gal(b1-4)GlcNAc(b1-3)Gal(b1-4)GlcNAc(b1-3)Gal(b1-4)GlcNAc(b1-3)Gal(b1-4)GlcNAc(b1-2)Man(a1-6)]Man(b1-4)GlcNAc(b1-4)GlcNAc
# In short: as §1
# [28] = biological target: Gal(b1-4)GlcNAc(b1-3)GalNAc
# In short: as §1
# [29] = biological target: Gal3S(b1-4)[Fuc(a1-3)]Glc6S
# In short: as §1
# [30] = biological target: GalNAc(b1-3)GlcNAc
# In short: as §1
# [31] = biological target: GalNAc(b1-4)Gal(b1-4)Glc
# In short: as §1
# [32] = biological target: GlcA3S(b1-3)Gal(b1-4)GlcNAc(b1-3)Gal(b1-4)Glc
# In short: as §1
# [33] = biological target: GlcNAc(a1-4)Gal(b1-4)GlcNAc(b1-3)Gal(b1-4)GlcNAc
# In short: as §1
# [34] = biological target: GlcNAc(b1-2)Man(a1-3)[GlcNAc(b1-4)][GlcNAc(b1-2)Man(a1-6)]Man(b1-4)GlcNAc(b1-4)GlcNAc
# In short: as §1
# [35] = biological target: GlcNAc(b1-3)Fuc
# In short: as §1
# [36] = biological target: GlcNAc(b1-3)Gal(b1-4)GlcNAc(b1-2)Man(a1-3)[GlcNAc(b1-3)Gal(b1-4)GlcNAc(b1-2)Man(a1-6)]Man(b1-4)GlcNAc(b1-4)GlcNAc
# In short: as §1
# [37] = biological target: GlcNAc(b1-3)Gal(b1-4)GlcNAc(b1-2)[GlcNAc(b1-3)Gal(b1-4)GlcNAc(b1-6)]Man(a1-6)[GlcNAc(b1-3)Gal(b1-4)GlcNAc(b1-2)Man(a1-3)]Man(b1-4)GlcNAc(b1-4)GlcNAc
# In short: as §1
# [38] = biological target: GlcNAc(b1-3)Gal(b1-4)GlcNAc(b1-3)Gal(b1-4)GlcNAc(b1-3)Gal(b1-4)GlcNAc(b1-3)Gal(b1-4)GlcNAc(b1-2)[GlcNAc(b1-3)Gal(b1-4)GlcNAc(b1-3)Gal(b1-4)GlcNAc(b1-3)Gal(b1-4)GlcNAc(b1-3)Gal(b1-4)GlcNAc(b1-6)]Man(a1-6)[GlcNAc(b1-3)Gal(b1-4)GlcNAc(b1-3)Gal(b1-4)GlcNAc(b1-3)Gal(b1-4)GlcNAc(b1-3)Gal(b1-4)GlcNAc(b1-2)Man(a1-3)]Man(b1-4)GlcNAc(b1-4)[Fuc(a1-6)]GlcNAc
# In short: as §1
# [39] = biological target: GlcNAc6S(b1-3)Gal(b1-4)GlcNAc
# In short: as §1
# [40] = biological target: Man(a1-2)Man(a1-3)[Man(a1-2)Man(a1-6)]Man(a1-6)[Man(a1-2)Man(a1-2)Man(a1-3)]Man
# In short: as §1
# [41] = biological target: MurNAc(b1-4)GlcNAc
# In short: as §1
# [42] = biological target: Neu5Ac(a2-3)Gal(b1-3)GalNAc(b1-4)[Neu5Ac(a2-8)Neu5Ac(a2-3)]Gal(b1-4)Glc
# In short: as §1
# [43] = biological target: Neu5Ac(a2-3)Gal(b1-3)GlcNAc
# In short: as §1
# [44] = biological target: Neu5Ac(a2-3)Gal(b1-3)[Neu5Ac(a2-6)]GlcNAc(b1-3)[Fuc(a1-3)[Gal(b1-4)]GlcNAc(b1-6)]Gal(b1-4)Glc
# In short: as §1
# [45] = biological target: Neu5Ac(a2-3)Gal(b1-4)GlcNAc(b1-2)[Neu5Ac(a2-3)Gal(b1-4)GlcNAc(b1-6)]Man(a1-6)[Neu5Ac(a2-3)Gal(b1-4)GlcNAc(b1-2)Man(a1-3)]Man(b1-4)GlcNAc(b1-4)GlcNAc
# In short: as §1
# [46] = biological target: Neu5Ac(a2-3)Gal(b1-4)GlcNAc(b1-6)[Neu5Ac(a2-3)Gal(b1-3)]GalNAc
# In short: as §1
# [47] = biological target: Neu5Ac(a2-3)Gal(b1-4)[Fuc(a1-3)]GlcNAc(b1-3)GalNAc
# In short: as §1
# [48] = biological target: Neu5Ac(a2-6)Gal(b1-4)GlcNAc(b1-2)Man(a1-6)[Man(a1-3)]Man(b1-4)GlcNAc(b1-4)GlcNAc
# In short: as §1
# [49] = biological target: Neu5Ac(a2-8)Neu5Ac(a2-3)[Gal(b1-3)GalNAc(b1-4)]Gal(b1-4)Glc
# In short: as §1
binder,measurement,setting,value
B1,glycan array binding signal (z-score),[1],-0.523
same,glycan array binding signal (z-score),[2],0.123
same,glycan array binding signal (z-score),[3],-0.573
same,glycan array binding signal (z-score),[4],-0.447
same,glycan array binding signal (z-score),[5],-0.684
same,glycan array binding signal (z-score),[6],-0.163
same,glycan array binding signal (z-score),[7],-0.584
same,glycan array binding signal (z-score),[8],-0.132
same,glycan array binding signal (z-score),[9],-0.375
same,glycan array binding signal (z-score),[10],16.3
same,glycan array binding signal (z-score),[11],0.084
same,glycan array binding signal (z-score),[12],-0.504
same,glycan array binding signal (z-score),[13],0.763
same,glycan array binding signal (z-score),[14],-0.31
same,glycan array binding signal (z-score),[15],-0.356
same,glycan array binding signal (z-score),[16],1.85
same,glycan array binding signal (z-score),[17],0.418
same,glycan array binding signal (z-score),[18],-0.839
same,glycan array binding signal (z-score),[19],0.121
same,glycan array binding signal (z-score),[20],-0.739
same,glycan array binding signal (z-score),[21],0.989
same,glycan array binding signal (z-score),[22],-0.441
same,glycan array binding signal (z-score),[23],-0.393
same,glycan array binding signal (z-score),[24],0.031
same,glycan array binding signal (z-score),[25],1.6
same,glycan array binding signal (z-score),[26],1.01
same,glycan array binding signal (z-score),[27],2.18
same,glycan array binding signal (z-score),[28],0.32
same,glycan array binding signal (z-score),[29],1.65
same,glycan array binding signal (z-score),[30],0.418
same,glycan array binding signal (z-score),[31],0.371
same,glycan array binding signal (z-score),[32],2.45
same,glycan array binding signal (z-score),[33],1.54
same,glycan array binding signal (z-score),[34],-0.359
same,glycan array binding signal (z-score),[35],-0.426
same,glycan array binding signal (z-score),[36],-0.142
same,glycan array binding signal (z-score),[37],1.5
same,glycan array binding signal (z-score),[38],1.28
same,glycan array binding signal (z-score),[39],-0.663
same,glycan array binding signal (z-score),[40],0.574
same,glycan array binding signal (z-score),[41],-0.389
same,glycan array binding signal (z-score),[42],-0.829
same,glycan array binding signal (z-score),[43],0.156
same,glycan array binding signal (z-score),[44],-0.376
same,glycan array binding signal (z-score),[45],-0.526
same,glycan array binding signal (z-score),[46],-0.478
same,glycan array binding signal (z-score),[47],1.49
same,glycan array binding signal (z-score),[48],1.67
same,glycan array binding signal (z-score),[49],0.946
